Our source for the growth values is PubChem BioAssay (NCI).

Holding throughout (experiment): NCI-60 one-dose screen, 48 h (100 = growth as untreated, 0 = no growth, -100 = all killed)
For one experiment, the system named is SK-MEL-2 melanoma. To be noted: 10 µM unless noted.
The next experiment has as its system SN12C renal. As to conditions: 10 µM unless noted.
In another experiment the test system is UO-31 renal. To be noted: 10 µM unless noted.
The next experiment relates to TK-10 renal. To be noted: 10 µM unless noted.
In the next experiment the test system is ACHN renal. To be noted: 10 µM unless noted.
For the next experiment, the system named is CCRF-CEM leukemia. As to conditions: 10 µM unless noted.
Another experiment deals with MOLT-4 leukemia. As to conditions: 10 µM unless noted.
In another experiment the test system is SR leukemia. To be noted: 10 µM unless noted.
The next experiment has as its system RPMI-8226 leukemia. As to conditions: 10 µM unless noted.
In a further experiment the test system is OVCAR-8 ovarian. As to conditions: 10 µM unless noted.
A further experiment relates to OVCAR-5 ovarian. As to conditions: 10 µM unless noted.
Another experiment has as its system OVCAR-4 ovarian. As to conditions: 10 µM unless noted.
The subject of the next experiment is SK-OV-3 ovarian. To be noted: 10 µM unless noted.
The subject of another experiment is IGROV1 ovarian. To be noted: 10 µM unless noted.
A further experiment relates to OVCAR-3 ovarian. As to conditions: 10 µM unless noted.
In the next experiment the test system is HS 578T breast. To be noted: 10 µM.
For the next experiment, the system named is NCI/ADR-RES ovarian. As to conditions: 10 µM unless noted.
In another experiment the test system is CAKI-1 renal. To be noted: 10 µM unless noted.
A further experiment deals with A498 renal. As to conditions: 10 µM unless noted.
The next experiment concerns EKVX NSCLC. As to conditions: 10 µM unless noted.

SMILES strings stand for the structures. Compounds without any hit were thinned out: in the full panel of roughly 83,000, 20% have a hit.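 The endpoint reported here, percent growth, reads 100 for growth as untreated, 0 for no net growth and -100 for all cells dead.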 Unmarked numbers belong to inactive results. The source made the active and inactive calls. How the source made its calls: active means growth percent below 10; inactive means the rest.

Turning to `COc1ccc(C2=CC(c3ccc(OC)cc3Br)N3C=CSC3=N2)cc1` (stereo not drawn), the growth in the experiment on SK-MEL-2 melanoma is 109%; with SN12C renal it was 57.6%; in the experiment on UO-31 renal it was 37.7%; in the experiment with TK-10 renal, 72%; in the experiment on ACHN renal, 71.4%; in the experiment on CCRF-CEM leukemia it was 26.9%. Moreover, the growth in the experiment on MOLT-4 leukemia is 36.7%; with SR leukemia, -22.1% (active); in the experiment with RPMI-8226 leukemia, -9.05% (active); in the experiment with OVCAR-8 ovarian, 73.7%; in the experiment on OVCAR-5 ovarian, 84.6%; in the experiment with OVCAR-4 ovarian it was 79.7%. Besides, the growth in the experiment with SK-OV-3 ovarian was 98.2%; in the experiment with IGROV1 ovarian, 37.8%; in the experiment on OVCAR-3 ovarian, 37.5%; with HS 578T breast, 87.7%; in the experiment with NCI/ADR-RES ovarian it was 86.5%.
For `COc1ccc(-c2cnc3ccnn3c2-c2cc(OC)c(OC)c(OC)c2)cc1`, the growth with SK-MEL-2 melanoma was 36.9%; in the experiment with SN12C renal it was 42%; in the experiment on UO-31 renal, 48.3%; in the experiment with TK-10 renal, 59.6%; with CAKI-1 renal, 46.5%; in the experiment on A498 renal, -5.57% (active). The growth was 16.3% with CCRF-CEM leukemia; 46.7% in the experiment with MOLT-4 leukemia; 23.9% in the experiment with RPMI-8226 leukemia; 47% in the experiment with OVCAR-8 ovarian; 66.1% in the experiment with OVCAR-5 ovarian; 75.4% in the experiment with OVCAR-4 ovarian. The growth was 32% with SK-OV-3 ovarian; 62.3% with IGROV1 ovarian; -37.9% (active) with OVCAR-3 ovarian; 16.7% with HS 578T breast; 27.4% in the experiment with NCI/ADR-RES ovarian.
As to `COc1ccc(C2C3=C(COC3=O)N(CCO)c3cc(OC)c(OC)cc32)cc1` (stereo not drawn), the growth was 86.2% in the experiment on EKVX NSCLC; 102% with SN12C renal; 90.8% with UO-31 renal; 93.4% in the experiment with TK-10 renal; 99.8% in the experiment on ACHN renal; 108% in the experiment on CAKI-1 renal. Besides, the growth in the experiment on A498 renal is 103%; with CCRF-CEM leukemia, 95.8%; in the experiment with MOLT-4 leukemia, 88.2%; in the experiment on SR leukemia, 93.1%; with RPMI-8226 leukemia, 96.1%; with OVCAR-8 ovarian, 108%. Further, the growth is 104% with OVCAR-5 ovarian; 105% with OVCAR-4 ovarian; 106% in the experiment on SK-OV-3 ovarian; 119% in the experiment on IGROV1 ovarian; 109% in the experiment on OVCAR-3 ovarian; 106% in the experiment with HS 578T breast. Further, in the experiment with NCI/ADR-RES ovarian, the growth is 105%.
For `Cc1ccccc1CNc1ncnc2[nH]ncc12`, the growth in the experiment with EKVX NSCLC is 71.6%; in the experiment on SN12C renal it was 112%; in the experiment on UO-31 renal, 37%; with TK-10 renal, 83.8%; in the experiment on ACHN renal, 87.2%; in the experiment with CAKI-1 renal it was 69%. In addition, the growth in the experiment with A498 renal is 93.9%; with CCRF-CEM leukemia, 146%; with MOLT-4 leukemia, -58.2% (active); with SR leukemia, 60.9%; with RPMI-8226 leukemia, 88.5%; in the experiment with OVCAR-8 ovarian it was 59.7%. Further, the growth in the experiment with OVCAR-5 ovarian is 89.6%; in the experiment with OVCAR-4 ovarian, 78%; with SK-OV-3 ovarian, 100%; with IGROV1 ovarian, -19.4% (active); in the experiment on OVCAR-3 ovarian, 117%; in the experiment on HS 578T breast, 165%. For the same compound, in the experiment on NCI/ADR-RES ovarian, the growth was 106%.
As to `O=C1OCC2=C1C(c1cccc(Br)c1)c1cc3c(cc1N2CCO)OCCO3` (stereo not drawn), the growth in the experiment on EKVX NSCLC is 44.1%; in the experiment with SN12C renal, 26.7%; with UO-31 renal it was 18.1%; in the experiment with TK-10 renal it was 62.7%; in the experiment with ACHN renal, 33.8%; in the experiment on CAKI-1 renal, 15%. The growth is -11% (active) in the experiment with A498 renal; 9.31% (active) in the experiment with CCRF-CEM leukemia; 20.5% with MOLT-4 leukemia; 29.8% in the experiment on SR leukemia; 21.4% in the experiment on RPMI-8226 leukemia; 9.03% (active) in the experiment on OVCAR-8 ovarian. For the same compound, the growth was 39.5% with OVCAR-5 ovarian; 53.4% in the experiment on OVCAR-4 ovarian; 32.3% in the experiment with SK-OV-3 ovarian; 18.3% in the experiment with IGROV1 ovarian; -61.5% (active) with OVCAR-3 ovarian; 8.74% (active) in the experiment with HS 578T breast. For the same compound, in the experiment on NCI/ADR-RES ovarian, the growth was 8.43% (active).
Regarding `Cc1ccccc1N1C(c2ccccc2)=NNC12C=CC(=O)c1c(O)cccc12` (stereo not drawn), the growth was 79.7% with EKVX NSCLC; 62.2% in the experiment on SN12C renal; 57.5% with UO-31 renal; 116% with TK-10 renal; 81.7% in the experiment on ACHN renal; 96.9% with CAKI-1 renal. Besides, the growth in the experiment on A498 renal was 76.4%; in the experiment with CCRF-CEM leukemia it was 119%; with MOLT-4 leukemia, 101%; in the experiment on SR leukemia, 97%; in the experiment with RPMI-8226 leukemia, 83.8%; with OVCAR-8 ovarian, 60.1%. Moreover, the growth was 83.8% in the experiment with OVCAR-5 ovarian; 61.3% with OVCAR-4 ovarian; 74.4% in the experiment on SK-OV-3 ovarian; 93.2% in the experiment with IGROV1 ovarian; 72.5% in the experiment on NCI/ADR-RES ovarian.
As for `COc1ccc(C(=O)C(C#N)c2cc(OC)c(OC)c(OC)c2)cc1` (stereo not drawn), the growth with SK-MEL-2 melanoma is 99.7%; with SN12C renal, 109%; in the experiment with UO-31 renal, 96.5%; in the experiment with TK-10 renal it was 94%; with ACHN renal, 104%; in the experiment on CAKI-1 renal, 129%. Also, the growth in the experiment with CCRF-CEM leukemia was 102%; in the experiment on SR leukemia, 71.5%; with RPMI-8226 leukemia, 96.7%; with OVCAR-8 ovarian, 93%; in the experiment with OVCAR-5 ovarian it was 106%; in the experiment on OVCAR-4 ovarian, 102%. Further, the growth with SK-OV-3 ovarian is 105%; with IGROV1 ovarian, 110%; with OVCAR-3 ovarian, 111%; with HS 578T breast, 105%; in the experiment with NCI/ADR-RES ovarian it was 108%.
`O=C(O)/C=C(\c1nc2ccc([N+](=O)[O-])cc2[nH]1)c1cc(Cl)ccc1O`: the growth was 17.6% in the experiment on EKVX NSCLC; 13.1% in the experiment with SN12C renal; 17% with UO-31 renal; 27.4% in the experiment on TK-10 renal; 12.5% with ACHN renal; 7.28% (active) in the experiment with A498 renal. Besides, the growth is 0.888% (active) with CCRF-CEM leukemia; -4.02% (active) in the experiment with MOLT-4 leukemia; 29.6% with SR leukemia; -15.7% (active) in the experiment with RPMI-8226 leukemia; 24.5% with OVCAR-8 ovarian; 87.1% in the experiment with OVCAR-5 ovarian. In addition, the growth with OVCAR-4 ovarian is 8.51% (active); in the experiment with SK-OV-3 ovarian, 29.9%; in the experiment with IGROV1 ovarian, 25.7%; with OVCAR-3 ovarian, -16% (active); with HS 578T breast, 45.9%; in the experiment with NCI/ADR-RES ovarian, 17.7%.
